Data: ChEMBL document CHEMBL1961873, “Compounds: GSK PKIS; Assays: Nanosyn kinase panel” (2012)
Where “and” joins values, the source holds several entries; their conditions need not be identical. Equal values may be shown once.

Experiments:
[1] = biological target: Mitogen-activated protein kinase 3 (Homo sapiens) (UniProt P27361); settings: at 1 µM;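 further: values are mean percent inhibition of MAPK3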
[2] = biological target: SRSF protein kinase 3 (Homo sapiens) (UniProt Q9UPE1); settings: at 0.1 µM
Chain of SRSF protein kinase 3 (Homo sapiens) (Q9UPE1 whole entry): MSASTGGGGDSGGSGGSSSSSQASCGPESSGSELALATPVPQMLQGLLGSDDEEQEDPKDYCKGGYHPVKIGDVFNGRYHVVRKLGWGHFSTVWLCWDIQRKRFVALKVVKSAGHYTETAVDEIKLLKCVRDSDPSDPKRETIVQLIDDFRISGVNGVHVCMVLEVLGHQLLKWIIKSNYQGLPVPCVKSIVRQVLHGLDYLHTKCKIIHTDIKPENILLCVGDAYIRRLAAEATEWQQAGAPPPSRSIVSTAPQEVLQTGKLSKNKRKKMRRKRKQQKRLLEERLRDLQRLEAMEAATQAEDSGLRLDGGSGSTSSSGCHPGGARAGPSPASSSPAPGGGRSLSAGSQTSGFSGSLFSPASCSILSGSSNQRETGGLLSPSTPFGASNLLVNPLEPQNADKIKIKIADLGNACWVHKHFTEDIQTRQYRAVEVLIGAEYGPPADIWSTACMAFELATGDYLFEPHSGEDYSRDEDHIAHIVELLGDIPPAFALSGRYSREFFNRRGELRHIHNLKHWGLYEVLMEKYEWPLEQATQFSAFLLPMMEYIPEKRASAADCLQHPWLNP

[3] = biological target: SRSF protein kinase 3 (Homo sapiens) (UniProt Q9UPE1); settings: at 1 µM
[4] = biological target: Mitogen-activated protein kinase 14 (Homo sapiens) (UniProt Q16539); settings: at 0.1 µM
Chain of Mitogen-activated protein kinase 14 (Homo sapiens) (Q16539 whole entry): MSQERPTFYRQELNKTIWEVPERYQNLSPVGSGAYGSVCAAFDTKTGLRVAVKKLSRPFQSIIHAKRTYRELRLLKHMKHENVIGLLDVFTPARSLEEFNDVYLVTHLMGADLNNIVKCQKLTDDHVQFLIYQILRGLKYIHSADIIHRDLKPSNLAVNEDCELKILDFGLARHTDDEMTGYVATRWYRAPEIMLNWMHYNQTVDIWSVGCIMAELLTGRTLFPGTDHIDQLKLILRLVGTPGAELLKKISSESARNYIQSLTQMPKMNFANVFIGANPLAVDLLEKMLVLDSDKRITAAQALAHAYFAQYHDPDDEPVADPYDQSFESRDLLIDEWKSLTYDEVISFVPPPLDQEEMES

[5] = biological target: Mitogen-activated protein kinase 14 (Homo sapiens) (UniProt Q16539); settings: at 1 µM
[6] = biological target: Mitogen-activated protein kinase 11 (Homo sapiens) (UniProt Q15759); settings: at 0.1 µM
Chain of Mitogen-activated protein kinase 11 (Homo sapiens) (Q15759 whole entry): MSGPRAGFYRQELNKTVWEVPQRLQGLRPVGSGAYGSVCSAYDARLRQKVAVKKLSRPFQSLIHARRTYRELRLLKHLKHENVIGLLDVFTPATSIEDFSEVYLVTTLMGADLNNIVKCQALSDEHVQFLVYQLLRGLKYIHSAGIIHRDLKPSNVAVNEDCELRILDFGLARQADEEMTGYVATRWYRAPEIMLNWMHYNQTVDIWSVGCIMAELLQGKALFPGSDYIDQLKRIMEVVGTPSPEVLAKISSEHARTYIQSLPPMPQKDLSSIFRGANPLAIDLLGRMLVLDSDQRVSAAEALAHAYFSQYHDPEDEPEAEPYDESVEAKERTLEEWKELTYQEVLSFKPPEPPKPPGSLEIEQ

[7] = biological target: Mitogen-activated protein kinase 11 (Homo sapiens) (UniProt Q15759); settings: at 1 µM
[8] = biological target: T1, Mitogen-activated protein kinase 13 (Homo sapiens) (UniProt O15264); settings: at 0.1 µM
T1 sequence (whole entry): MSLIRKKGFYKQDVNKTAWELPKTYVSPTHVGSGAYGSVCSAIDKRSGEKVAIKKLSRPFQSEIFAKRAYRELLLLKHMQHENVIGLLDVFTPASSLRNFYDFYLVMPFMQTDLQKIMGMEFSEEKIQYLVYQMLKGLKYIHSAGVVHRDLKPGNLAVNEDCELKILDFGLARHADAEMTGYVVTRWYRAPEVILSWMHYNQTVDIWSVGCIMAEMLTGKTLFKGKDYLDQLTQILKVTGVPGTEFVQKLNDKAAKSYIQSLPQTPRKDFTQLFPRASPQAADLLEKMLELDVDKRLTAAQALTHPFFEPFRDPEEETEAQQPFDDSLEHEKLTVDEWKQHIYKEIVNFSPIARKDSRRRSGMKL

[9] = biological target: T1, Mitogen-activated protein kinase 13 (Homo sapiens); settings: at 1 µM
[10] = biological target: T2, Mitogen-activated protein kinase 12 (Homo sapiens) (UniProt P53778); settings: at 0.1 µM
T2 sequence (whole entry): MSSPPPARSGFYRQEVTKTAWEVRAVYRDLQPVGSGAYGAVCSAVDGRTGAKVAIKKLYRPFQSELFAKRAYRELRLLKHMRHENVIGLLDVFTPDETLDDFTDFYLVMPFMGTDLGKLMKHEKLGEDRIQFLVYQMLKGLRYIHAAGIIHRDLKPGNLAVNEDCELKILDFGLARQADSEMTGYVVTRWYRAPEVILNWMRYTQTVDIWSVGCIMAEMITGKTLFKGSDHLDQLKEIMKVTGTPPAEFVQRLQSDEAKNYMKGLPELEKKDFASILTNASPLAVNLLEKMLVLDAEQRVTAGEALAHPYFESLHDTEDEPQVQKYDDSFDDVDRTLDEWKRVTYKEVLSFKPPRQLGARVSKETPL

[11] = biological target: T2, Mitogen-activated protein kinase 12 (Homo sapiens); settings: at 1 µM
[12] = biological target: SRSF protein kinase 1 (Homo sapiens) (UniProt Q96SB4); settings: at 0.1 µM
Chain of SRSF protein kinase 1 (Homo sapiens) (Q96SB4 whole entry, canonical isoform): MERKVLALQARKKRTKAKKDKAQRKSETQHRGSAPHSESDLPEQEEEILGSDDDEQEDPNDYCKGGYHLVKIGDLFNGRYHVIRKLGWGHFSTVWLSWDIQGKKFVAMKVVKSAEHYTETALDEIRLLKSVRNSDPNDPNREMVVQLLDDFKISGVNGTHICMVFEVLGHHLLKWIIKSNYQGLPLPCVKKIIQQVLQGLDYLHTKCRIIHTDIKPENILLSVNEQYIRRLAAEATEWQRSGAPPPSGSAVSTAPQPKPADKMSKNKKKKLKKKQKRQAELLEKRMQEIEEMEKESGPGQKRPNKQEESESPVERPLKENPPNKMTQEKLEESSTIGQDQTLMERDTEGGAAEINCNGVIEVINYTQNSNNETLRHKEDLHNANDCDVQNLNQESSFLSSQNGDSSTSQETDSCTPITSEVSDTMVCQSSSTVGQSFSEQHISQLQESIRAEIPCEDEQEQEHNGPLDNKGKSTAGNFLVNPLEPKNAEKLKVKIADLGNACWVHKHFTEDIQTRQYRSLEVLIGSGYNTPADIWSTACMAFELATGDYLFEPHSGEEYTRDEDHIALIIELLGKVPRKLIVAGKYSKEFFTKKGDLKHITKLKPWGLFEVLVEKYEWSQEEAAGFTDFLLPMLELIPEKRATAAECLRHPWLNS

[13] = biological target: SRSF protein kinase 1 (Homo sapiens) (UniProt Q96SB4); settings: at 1 µM
[14] = biological target: Phosphatidylinositol 4,5-bisphosphate 3-kinase catalytic subunit alpha isoform (Homo sapiens) (UniProt P42336); settings: at 0.1 µM
Chain of Phosphatidylinositol 4,5-bisphosphate 3-kinase catalytic subunit alpha isoform (Homo sapiens) (P42336 whole entry, canonical isoform): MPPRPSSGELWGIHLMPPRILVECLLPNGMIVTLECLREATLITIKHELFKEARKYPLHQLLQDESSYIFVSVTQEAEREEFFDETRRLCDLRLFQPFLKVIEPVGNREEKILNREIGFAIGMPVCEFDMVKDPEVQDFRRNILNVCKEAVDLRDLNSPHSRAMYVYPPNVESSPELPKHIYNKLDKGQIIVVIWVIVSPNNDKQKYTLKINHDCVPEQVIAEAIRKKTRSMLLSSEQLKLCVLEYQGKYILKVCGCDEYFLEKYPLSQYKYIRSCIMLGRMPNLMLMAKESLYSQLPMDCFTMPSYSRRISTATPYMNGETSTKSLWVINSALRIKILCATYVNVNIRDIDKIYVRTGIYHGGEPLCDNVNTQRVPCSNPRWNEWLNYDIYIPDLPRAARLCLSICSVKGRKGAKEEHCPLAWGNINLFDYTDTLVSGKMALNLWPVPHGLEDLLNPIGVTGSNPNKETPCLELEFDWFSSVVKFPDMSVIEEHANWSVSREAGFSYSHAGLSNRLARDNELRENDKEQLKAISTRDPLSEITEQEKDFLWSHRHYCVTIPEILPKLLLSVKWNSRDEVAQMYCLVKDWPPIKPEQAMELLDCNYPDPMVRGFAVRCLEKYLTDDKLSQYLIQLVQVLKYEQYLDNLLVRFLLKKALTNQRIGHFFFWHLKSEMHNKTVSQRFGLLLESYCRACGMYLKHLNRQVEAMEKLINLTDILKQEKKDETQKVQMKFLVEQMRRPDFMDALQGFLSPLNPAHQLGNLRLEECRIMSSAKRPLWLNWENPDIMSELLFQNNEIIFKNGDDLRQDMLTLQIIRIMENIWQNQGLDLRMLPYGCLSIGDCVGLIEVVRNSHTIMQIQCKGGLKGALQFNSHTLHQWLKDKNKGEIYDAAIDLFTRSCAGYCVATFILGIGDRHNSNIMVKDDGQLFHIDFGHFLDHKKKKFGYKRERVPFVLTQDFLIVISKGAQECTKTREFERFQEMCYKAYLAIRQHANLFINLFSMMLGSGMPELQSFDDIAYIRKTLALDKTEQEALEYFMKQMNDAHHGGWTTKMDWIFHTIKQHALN

[15] = biological target: Phosphatidylinositol 4,5-bisphosphate 3-kinase catalytic subunit alpha isoform (Homo sapiens) (UniProt P42336); settings: at 1 µM
[16] = biological target: T3, Phosphatidylinositol 4,5-bisphosphate 3-kinase catalytic subunit delta isoform (Homo sapiens) (UniProt O00329); settings: at 0.1 µM
T3 sequence (whole entry): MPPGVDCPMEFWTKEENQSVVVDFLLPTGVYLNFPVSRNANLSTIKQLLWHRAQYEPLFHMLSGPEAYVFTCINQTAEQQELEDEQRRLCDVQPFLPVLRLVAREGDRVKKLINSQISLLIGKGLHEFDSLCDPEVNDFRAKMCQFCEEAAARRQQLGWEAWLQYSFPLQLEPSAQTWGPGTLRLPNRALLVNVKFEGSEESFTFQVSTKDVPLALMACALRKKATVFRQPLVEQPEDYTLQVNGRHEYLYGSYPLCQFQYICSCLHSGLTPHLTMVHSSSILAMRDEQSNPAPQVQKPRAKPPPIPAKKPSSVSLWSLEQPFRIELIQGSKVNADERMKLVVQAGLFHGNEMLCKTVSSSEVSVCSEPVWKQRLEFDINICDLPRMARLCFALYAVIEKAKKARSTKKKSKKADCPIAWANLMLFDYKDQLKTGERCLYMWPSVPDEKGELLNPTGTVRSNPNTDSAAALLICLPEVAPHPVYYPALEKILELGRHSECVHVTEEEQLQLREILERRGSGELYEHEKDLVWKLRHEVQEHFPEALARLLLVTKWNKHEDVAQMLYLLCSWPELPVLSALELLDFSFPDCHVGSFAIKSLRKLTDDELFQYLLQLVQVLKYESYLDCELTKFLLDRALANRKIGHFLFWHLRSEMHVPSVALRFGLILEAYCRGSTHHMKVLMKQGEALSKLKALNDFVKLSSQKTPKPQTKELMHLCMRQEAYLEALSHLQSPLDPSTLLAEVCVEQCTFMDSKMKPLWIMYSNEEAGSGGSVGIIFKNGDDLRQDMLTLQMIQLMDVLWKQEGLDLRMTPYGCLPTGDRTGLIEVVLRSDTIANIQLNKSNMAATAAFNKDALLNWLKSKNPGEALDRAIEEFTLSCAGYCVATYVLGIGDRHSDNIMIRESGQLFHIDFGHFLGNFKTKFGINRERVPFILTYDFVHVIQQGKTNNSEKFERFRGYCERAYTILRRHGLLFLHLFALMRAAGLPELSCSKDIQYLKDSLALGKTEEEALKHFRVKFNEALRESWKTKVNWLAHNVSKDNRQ

[17] = biological target: T3, Phosphatidylinositol 4,5-bisphosphate 3-kinase catalytic subunit delta isoform (Homo sapiens); settings: at 1 µM
[18] = biological target: Phosphatidylinositol 4-kinase beta (Homo sapiens) (UniProt Q9UBF8); settings: at 0.1 µM
Chain of Phosphatidylinositol 4-kinase beta (Homo sapiens) (Q9UBF8 2-816 limits assumed): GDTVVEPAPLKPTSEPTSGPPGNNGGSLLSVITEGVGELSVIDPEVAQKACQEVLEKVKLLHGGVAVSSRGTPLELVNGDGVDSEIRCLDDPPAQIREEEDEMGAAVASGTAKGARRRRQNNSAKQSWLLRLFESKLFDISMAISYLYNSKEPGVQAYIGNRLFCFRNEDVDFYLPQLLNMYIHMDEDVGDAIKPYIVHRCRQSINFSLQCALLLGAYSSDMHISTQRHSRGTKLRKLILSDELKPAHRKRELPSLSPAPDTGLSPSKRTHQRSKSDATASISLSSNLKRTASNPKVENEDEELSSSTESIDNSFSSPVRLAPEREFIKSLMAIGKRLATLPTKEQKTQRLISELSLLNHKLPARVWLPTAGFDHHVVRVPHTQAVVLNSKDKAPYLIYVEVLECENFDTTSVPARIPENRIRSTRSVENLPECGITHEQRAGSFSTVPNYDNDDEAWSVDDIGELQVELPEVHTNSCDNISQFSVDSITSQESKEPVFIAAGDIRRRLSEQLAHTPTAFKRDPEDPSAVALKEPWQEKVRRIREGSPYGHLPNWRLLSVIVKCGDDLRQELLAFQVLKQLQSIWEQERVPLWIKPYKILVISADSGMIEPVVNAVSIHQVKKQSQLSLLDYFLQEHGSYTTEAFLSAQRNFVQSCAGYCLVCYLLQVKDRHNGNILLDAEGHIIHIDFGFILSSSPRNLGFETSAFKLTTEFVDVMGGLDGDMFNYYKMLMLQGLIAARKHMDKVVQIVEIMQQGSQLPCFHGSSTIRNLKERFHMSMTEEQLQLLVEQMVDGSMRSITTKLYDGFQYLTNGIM

[19] = biological target: Phosphatidylinositol 4-kinase beta (Homo sapiens) (UniProt Q9UBF8); settings: at 1 µM
[20] = biological target: Sphingosine kinase 1 (Homo sapiens) (UniProt Q9NYA1); settings: at 0.1 µM;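 further: mean percent inhibition of SPHK1 activity, measured within the GSK PKIS screening panel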
Chain of Sphingosine kinase 1 (Homo sapiens) (Q9NYA1 whole entry): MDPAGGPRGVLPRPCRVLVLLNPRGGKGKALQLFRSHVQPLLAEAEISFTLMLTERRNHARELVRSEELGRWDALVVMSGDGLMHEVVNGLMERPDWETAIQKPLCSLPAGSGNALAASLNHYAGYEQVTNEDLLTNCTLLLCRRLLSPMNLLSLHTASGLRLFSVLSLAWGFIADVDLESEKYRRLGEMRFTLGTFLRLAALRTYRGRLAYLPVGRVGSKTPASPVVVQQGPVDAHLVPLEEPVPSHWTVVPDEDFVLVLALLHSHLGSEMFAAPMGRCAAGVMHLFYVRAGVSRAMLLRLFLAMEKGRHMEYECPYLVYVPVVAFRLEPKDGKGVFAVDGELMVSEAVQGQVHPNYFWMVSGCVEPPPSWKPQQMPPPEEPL

Chain of Mitogen-activated protein kinase 3 (Homo sapiens) (P27361 whole entry): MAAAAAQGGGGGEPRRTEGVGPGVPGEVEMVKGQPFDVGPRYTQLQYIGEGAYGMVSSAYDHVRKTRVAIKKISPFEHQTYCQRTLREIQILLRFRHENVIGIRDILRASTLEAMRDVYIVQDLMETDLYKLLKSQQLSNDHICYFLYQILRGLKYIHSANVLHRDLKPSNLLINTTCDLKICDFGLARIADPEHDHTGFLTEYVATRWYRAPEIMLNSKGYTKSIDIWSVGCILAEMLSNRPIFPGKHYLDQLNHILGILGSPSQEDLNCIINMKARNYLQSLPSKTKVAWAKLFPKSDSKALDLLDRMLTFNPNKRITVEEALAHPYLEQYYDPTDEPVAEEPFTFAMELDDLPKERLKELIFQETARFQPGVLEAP

| SMILES | inhibition [1] | inhibition [2] | inhibition [3] | inhibition [4] | inhibition [5] | inhibition [6] | inhibition [7] | inhibition [8] | inhibition [9] | inhibition [10] | inhibition [11] | inhibition [12] | inhibition [13] | inhibition [14] | inhibition [15] | inhibition [16] | inhibition [17] | inhibition [18] | inhibition [19] | inhibition [20] |
| --- | --- | --- | --- | --- | --- | --- | --- | --- | --- | --- | --- | --- | --- | --- | --- | --- | --- | --- | --- | --- |
| CN1CCN(Cc2ccc(-c3cc4ncnc(Nc5ccc(OCc6cccc(F)c6)c(Cl)c5)c4s3)o2)CC1 | 4.3% and 6.64% | -2.01% and -2.56% | -1.87% and -0.88% | 11.4% and 3.49% | 11.9% and 8.59% | 7.76% and 7.78% | 11.5% and 9.04% | 2.21% and 1.13% | 1.76% and 5.79% | 1.79% and 3.59% | 2.94% and 2.8% | -2.39% and -1.61% | -2.07% and 0.69% | 1.34% and 4.72% | 2.47% and 5.81% | 1.29% and 2.75% | 3.39% and 4.31% | 0.91% | 1.06% | 10.5% and 0.88% |
| CC1=C(C(=O)Nc2ccc3[nH]ncc3c2)C(c2ccc(F)cc2)N=C(c2ccc(C(F)(F)F)nc2)N1 (configuration not stated) | -0.07% | 0.36% | 0.93% | 6.91% | 7.75% | 0.24% | 2.12% | 2.38% | 2.31% | 0.91% | 1.85% | -1.07% | -0.7% | 2.87% | 4.33% | 2.9% | 4.49% | 4.33% | -3.27% | -0.6% |
| OCCCNc1nccc(-c2c(-c3ccc(F)cc3)nn3cc(C(F)(F)F)ccc23)n1 | 5.6% | 1.09% | 3.54% | 64.4% | 91% | 22.7% | 68.7% | 4.11% | 3.39% | 3.46% | 2.13% | -1.12% | -3.43% | 2.12% | 2.75% | 4.76% | 4.87% | 4.2% | -3.41% | -0.34% |
| N#Cc1ccc2c(-c3ccnc(NC4CC4)n3)c(-c3ccc(F)cc3)nn2c1 | 1.27% | -2.45% | -1.38% | 75.4% | 84.2% | 44.5% | 74.8% | 1.17% | 0.18% | 1% | 1.13% | -1.5% | -2.4% | 0.7% | 0.6% | -0.45% | -0.14% | -2.01% | -0.71% | 3.55% |
| Fc1cccc(COc2ccc(Nc3ncncc3C#Cc3ccccc3)cc2Cl)c1 | 5.53% | -0.87% | 0.58% | 6.33% | 11.6% | 3.77% | 8.28% | -1.02% | 3.79% | 2.17% | 2.58% | -0.38% | 3.43% | 3.88% | 2.67% | 1.53% | 1.09% | 1.02% | -1.52% | 1.58% |
| Cc1cc(O)cc(C)c1/C=C/c1cncc(C(N)=O)c1 | 2.77% | 1.7% | 1.04% | 4.9% | 6.5% | 0.52% | 0.8% | 2.3% | 1.36% | 1.1% | 1.72% | -2.4% | -0.6% | 0.88% | 3.67% | 0.87% | 2.16% | 0.44% | -1.46% | -0.95% |
| COC(=O)Nc1nc2cc(Oc3ccc(NC(=O)Nc4ccccc4)cc3)ccc2[nH]1 | 4.97% | -2.65% | 1.09% | 1.53% | 6.62% | 3.05% | 8.13% | -0.27% | 1.34% | 3.43% | 1.26% | -2.23% | -0.94% | 3.19% | 0% | 0.3% | 0.14% | 3.09% | 2.26% | -0.55% |
| COc1cccc(Nc2nccc(-c3cnn4ncccc34)n2)c1 | 13.1% | -0.05% | 0.66% | 5.7% | 9.35% | 4.7% | 7.72% | 5% | 15.2% | 1.36% | 9.23% | -0.98% | 4.98% | 3.25% | 17% | 3.95% | 19.1% | -0.93% | 11.1% | 0.27% |
| Nc1nccc(-c2c(-c3ccc(F)cc3)ncn2C2CCNCC2)n1 | 1.29% and 5.05% | -1.41% and 0.32% | -1.34% and 0.18% | – | – | – | – | – | – | – | – | 1.49% and -1% | -0.09% and 0.83% | -3.2% and 3.79% | 1.34% and 1.58% | -0.68% and 4.92% | 6.51% and 6.41% | 0.69% and 2.98% | -2.46% and -0.82% | -0.52% and 0.67% |
| CN(c1ccc(NC(=O)NCCN2CCOCC2)cc1)c1ccnc(Nc2ccc(CS(C)(=O)=O)cc2)n1 | 3.72% | 0.77% | 2.7% | 0.79% | 5.83% | 4.13% | 6.58% | 1.11% | 3.21% | 0.47% | 1.28% | 0.25% | 2.58% | 1.92% | 2.04% | -0.08% | 0.81% | 4.11% | 4.4% | 0.08% |
| CNC(=O)c1sc(-n2cnc3cc(OC)c(OC)cc32)cc1OCc1ccccc1C(F)(F)F | 3.4% | -2.11% | -0.26% | 5.47% | 5.08% | 4.76% | 4.92% | 3.34% | 1.88% | 1.92% | 1.74% | -2.64% | -0.97% | 3.44% | 4.4% | 0.73% | 6.41% | 6.54% | 0.66% | -7.75% |
| COc1ccccc1-c1cc(/C=C2\C(=O)Nc3ncc(Br)cc32)cc(Br)c1O | 2.3% | 0.86% | -0.04% | 2.73% | 11.3% | 5.59% | 5.73% | 0.15% | 9.18% | 2.49% | 4.01% | -2.27% | -5.25% | 8.24% | 18.6% | 7.45% | 13.9% | -5.01% | 7.13% | 0.8% |
